According to PubChem BioAssay (NCI):
Compounds without any hit were thinned out: in the full panel of roughly 83,000, 20% have a hit.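 How to read the values: 0–100, growth inhibition (40 = 60% inhibited); 0, no net growth; -100 to 0, cell death (-40 = 40% of starting cells died; -100 = all dead).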 A number with no mark means an inactive call. Active and inactive are the calls of the source. How the source made its calls: active means growth percent below 10; inactive means the rest.

Experiments:
Assay in all cases: NCI-60 one-dose screen, 48 h (100 = growth as untreated, 0 = no growth, -100 = all killed)
Conditions in all cases: 10 µM unless noted
[1] = tested on: NCI-H23 lung
[2] = tested on: NCI-H226 lung
[3] = tested on: NCI-H322M lung
[4] = tested on: HOP-62 NSCLC
[5] = tested on: NCI-H460 lung
[6] = tested on: HOP-92 NSCLC
[7] = tested on: NCI-H522 lung
[8] = tested on: A549/ATCC NSCLC
[9] = tested on: 786-0 renal
[10] = tested on: COLO 205 colon
[11] = tested on: DU-145 prostate
[12] = tested on: K-562 leukemia
[13] = tested on: MALME-3M melanoma
[14] = tested on: MDA-MB-231 breast
[15] = tested on: RXF 393 renal
[16] = tested on: SF-268 CNS
[17] = tested on: SF-295 CNS
[18] = tested on: SF-539 CNS
[19] = tested on: UACC-257 melanoma
[20] = tested on: M14 melanoma

Structure (SMILES)	growth [1]	growth [2]	growth [3]	growth [4]	growth [5]	growth [6]	growth [7]	growth [8]	growth [9]	growth [10]	growth [11]	growth [12]	growth [13]	growth [14]	growth [15]	growth [16]	growth [17]	growth [18]	growth [19]	growth [20]
CN(C[C@H]1Cc2c(cccc2N2CCN(Cc3ccccn3)CC2)CN1)[C@H]1CCCc2cccnc21	62.4%	56.9%	65.3%	39.1%	28.1%	73.2%	95.5%	40.3%	68.5%	69.6%	66.6%	9.95% (active)	88.3%	70.2%	77.9%	63.8%	43.4%	83%	93.1%	62.3%
NC(=S)N/N=C(/CCN1CCCC1)CC(C1=C(O)C2=CCCCC2OC1=O)c1ccccc1 (stereo not given)	72.8%	85.7%	85.7%	79.1%	101%	68.3%	80.1%	99.4%	105%	102%	87.3%	38.8%	73%	70.4%	106%	89.6%	98.5%	95.4%	73.1%	79%
CCCCCCCCCCCCNC(=O)[C@H]1CSC(c2ccsc2)N1 (stereo not given in full)	-52.9% (active)	-74.1% (active)	3.58% (active)	-94.7% (active)	-80.1% (active)	-10% (active)	32.7%	63.7%	-94.8% (active)	84%	-85.8% (active)	-57% (active)	-69.9% (active)	-80.5% (active)	-93.2% (active)	-77.1% (active)	-29.9% (active)	-89.2% (active)	-87.2% (active)	-77.5% (active)
O=[N+]([O-])c1cccc(-c2nc3sccn3c2-c2ccnc(NCCCNS(=O)(=O)c3ccc(C(F)(F)F)cc3)n2)c1	29.7%	23.8%	63.1%	50%	40.2%	53%	20.8%	31.3%	51.8%	24.7%	47.3%	20.6%	30.5%	57.3%	55.6%	38.1%	27.2%	70.9%	37.4%	27.7%
Clc1cc(Cl)cc(-c2ccc(-c3ccc(/C=N/NC4=NCCN4)cc3)s2)c1	39.1%	85.1%	98.3%	71%	4.5% (active)	38.9%	71.4%	-22.4% (active)	75.8%	-17.1% (active)	23.4%	-1.14% (active)	98.3%	61.5%	60.6%	76.2%	93.7%	84%	103%	94.4%
CCN(CC)c1ccc(/C=C2\Oc3ccc(O)c(I)c3C2=O)cc1	67.5%	88.8%	96.9%	77.8%	25.5%	81.9%	22.6%	46%	73.6%	64.3%	87%	12.5%	63.4%	65.8%	63%	71.4%	68.9%	58.3%	80.6%	28.7%
CCCCNC(=O)Oc1ccc(/C(=C(\C)c2ccccc2)c2ccc(OCCN(CC)CC)cc2)cc1	77.5%	85.4%	86.3%	88.2%	56.1%	43.3%	53.4%	62.2%	67.3%	58.5%	89.3%	8.28% (active)	76.1%	103%	52.8%	68.5%	91.1%	48.3%	19.3%	6.41% (active)
CCCC(=O)Oc1ccc(/C(=C(\C)c2ccccc2)c2ccc(OCCN(CC)CC)cc2)cc1	87.6%	99.3%	83.3%	92.9%	69.8%	57.7%	72.1%	67.2%	71%	51%	102%	16%	70.3%	92.6%	61.1%	77.2%	91.4%	60.4%	67.6%	40.7%
C[n+]1c(/C=C/c2c(O)ccc3ccccc23)ccc2ccccc21	37.2%	47.5%	42.9%	54.8%	9.44% (active)	-10.2% (active)	-6.6% (active)	51.3%	49.2%	25.3%	49.1%	6.81% (active)	40.4%	24.8%	37.9%	61.2%	40.6%	-14.9% (active)	46.1%	34.3%
Cc1nc2ncccc2nc1Nc1ccc(S(=O)(=O)Nc2cncs2)cc1	85%	92.5%	101%	94%	97.1%	65.4%	103%	103%	96.3%	98.9%	107%	109%	103%	84%	112%	98.2%	107%	106%	101%	99.6%
COc1ccc(C(=O)c2cc(OC)c3c(c2)OCO3)cc1O	30.4%	66.9%	51.4%	35.5%	8.5% (active)	44.1%	-7.3% (active)	24.5%	44%	84.9%	-2.4% (active)	14.8%	50.7%	16.4%	-4.75% (active)	27.6%	15.5%	6.91% (active)	65.6%	14.2%
O=C(c1ccccc1)C1OC1c1ccc([N+](=O)[O-])cc1 (stereo not given)	48.1%	67.7%	106%	86.4%	84%	61.5%	31.4%	85.6%	83.3%	112%	67.9%	32.6%	83.6%	78.4%	77.8%	79.2%	97%	96.5%	68.1%	48.2%
O=C(NNC(=O)N1c2ccccc2C=Cc2ccccc21)c1ccc2ccccc2c1	98.4%	95.5%	99%	99.1%	100%	81.4%	85.9%	95.7%	96.1%	101%	95.5%	87.2%	95.6%	94.2%	103%	91.4%	93.5%	92.2%	103%	101%
O=C1/C(=C/c2ccc(Cl)cc2)CN(C(=O)CCN2CCC(=NO)CC2)C/C1=C\c1ccc(Cl)cc1	-57% (active)	-20.5% (active)	-75% (active)	-80.1% (active)	-67% (active)	-39.1% (active)	-92.1% (active)	2.34% (active)	-76.9% (active)	-83.9% (active)	-89.2% (active)	-13.9% (active)	-49.5% (active)	-83.1% (active)	-91.3% (active)	-60.1% (active)	-76.3% (active)	-84.5% (active)	-76.7% (active)	-45.2% (active)
Cc1cc(C2=NNC(=O)Cc3cc4c(cc32)OCCO4)cc(C)c1N	44.2%	75.1%	44.9%	37.4%	17.6%	69%	-20.1% (active)	50.7%	32.5%	9.99% (active)	19.3%	25.5%	32.3%	67.5%	37.7%	44.6%	17.1%	19.4%	60.1%	13.4%
CCOC(=O)C1=C(C)NC(C)=C(C(=O)OCC)C1(C)C	113%	98.8%	107%	102%	111%	98.3%	98.1%	93.2%	88.2%	113%	123%	89.9%	111%	98.8%	98.1%	110%	117%	91.7%	96.3%	109%
